Data as given in PubChem BioAssay (NCI).
Compounds without any hit were thinned out: in the full panel of roughly 83,000, 20% have a hit.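 For each line, cells grew in 96-well plates with the test compound present at a single concentration for 48 hours.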 A number with no mark means an inactive call. Active and inactive are the calls of the source. How the source made its calls: active means growth percent below 10; inactive means the rest.

Tested on: HL-60(TB) leukemia
Assay: NCI-60 one-dose screen, 48 h (100 = growth as untreated, 0 = no growth, -100 = all killed)
Conditions: 10 µM unless noted

| Structure (SMILES) | growth |
| --- | --- |
| OC1CCC(Cn2c(C(F)(F)F)cc3c(Cl)ncnc32)CC1 (stereo not given) | -37.5% (active) |
| Cc1ccc(CSc2nc(-c3ccc(F)cc3)c(C#N)c(=O)[nH]2)cc1 | 56.6% |
| O=C(Nc1cccc([N+](=O)[O-])c1)Nc1cccc([N+](=O)[O-])c1 | 92.4% |
| Cc1nc2sccn2c1-c1nnc(SCc2ccccc2)o1 | 89.9% |
| COc1cc2c3c(n(CCCNC(C)C)c(=O)c2cc1OC)-c1nc2c(cc1C3=O)OCO2 | 71.6% |
| O=C(CNc1nc(-c2ccccc2)cs1)Nc1ccc([N+](=O)[O-])cc1 | 5.69% (active) |
| CC(=O)Nc1cccc(-c2nc3cc(-c4ccc(O)cc4)ccc3n2C)c1 | 20.7% |
| Oc1ccc(Cl)c(Nc2nc(SCCN3CCOCC3)nc3c2cnn3CC(Cl)c2ccc(Br)cc2)c1 (stereo not given) | -36.2% (active) |
| COc1ccc(-c2cc(-c3cc(C(=O)c4ccccc4)n4ccc(C)cc34)nc(N)c2C#N)cc1 | 99.7% |
| NS(=O)(=O)c1ccc(Nc2nc(N/N=C/c3cc(Br)c(O)c(Br)c3)nc(Nc3ccccc3)n2)cc1 | 47.3% |
| O=C(Cc1ccc2c(c1)CN(C1CCC(=O)NC1=O)C2=O)NCCc1ccccc1 (stereo not given) | -19.2% (active) |
| O=CNc1ccc(-n2cnc3cc(-c4ccc(O)cc4)ccc32)cc1 | 64.2% |
| COc1ccc(C2=NN(c3ccccc3)C(c3ccc(OC)c(OCc4ccccc4)c3)C2)cc1OC (stereo not given) | 100% |
| CC1=C(C(=O)Nc2ccccc2)C(c2cccc3ccccc23)n2c(nc3ccccc32)N1 (stereo not given) | 95% |
| CCNCCCn1c2c(c3cc(OC)c(OC)cc3c1=O)C(=O)c1cc3c(nc1-2)OCO3 | 55.1% |
| COc1ccc(C(=O)/C=C/c2cc(F)cc(C(F)(F)F)c2)cc1S(N)(=O)=O | -4.63% (active) |
| CN1C(=O)N(C)C2SC(N/N=C/C=C/c3ccccc3)=NC21 (stereo not given) | 30.4% |
| CC(C)c1ccc2c(N)c(C(=O)Nc3ccc(C(F)(F)F)cn3)sc2n1 | 46.8% |
| CCN1C(=O)/C(=N\N=C(/C)c2ccc3c(c2)Nc2ccccc2S3)c2cc(Cl)ccc21 | 75.2% |
| CC1(C)CC[C@]2(C(=O)O)CC[C@]3(C)C(=CCC4[C@@]5(C)C[C@@H](O)[C@@H]6OC(c7ccco7)OC[C@@]6(C)C5CC[C@]43C)C2C1 (stereo not given in full) | 13.5% |

| Structure (SMILES) | growth |
| --- | --- |
| CNS(=O)(=O)c1ccc(Nc2ccc(C(F)(F)F)cc2)c(-c2cn(C)cn2)c1 | 48% |
| CC(=O)OCC1OC(OC2C(COC(C)=O)OC(n3cc(COc4ccc5ccc(=O)oc5c4)nn3)C(OC(C)=O)C2OC(C)=O)C(OC(C)=O)C(OC(C)=O)C1OC(C)=O (stereo not given) | 103% |
| CC(=O)OC[C@@]1(C)C2CC[C@]3(C)C(CC=C4C5CC(C)(C)CC[C@]5(C(=O)Nc5ccccc5)CC[C@]43C)[C@@]2(C)C[C@@H](OC(C)=O)[C@@H]1OC(C)=O (stereo not given in full) | 22.6% |
| Cc1ccc([C@H]2C(C(=O)c3ccc(Cl)cc3)C3(N[C@@H]2c2ccccc2)C(=O)Nc2ccccc23)cc1 (stereo not given in full) | -22.2% (active) |
| CCOc1ccc(/C=N/NC(=O)Cn2nc(Cc3ccc([N+](=O)[O-])cc3)c3onc(C)c3c2=O)cc1 | 81.5% |
| COc1ccc(C(=O)NNC(=O)CSc2nc3sc4c(c3c(=O)n2-c2ccc(Cl)cc2)CCCC4)cc1 | 64.5% |
| COc1c(F)ccc(C(=O)Nc2ccc3nc(NC(=O)C4CCCN(S(=O)(=O)c5cccc(C(F)(F)F)c5)C4)sc3c2)c1F (stereo not given) | 72.1% |
| OCNc1ccc(-n2cnc3cc(-c4ccc(O)cc4)ccc32)cc1C(F)(F)F | -2.45% (active) |
| COc1ccc(Nc2nc(N)n(Cc3cccc(Br)c3)n2)cc1 | -11.4% (active) |
| COc1ccccc1-n1cc(C#N)c(N)c1C(=O)c1ccc(Cl)cc1Cl | 1.26% (active) |
| C[C@@H]1[C@H]2C[C@@H](C[C@H]1NCc1nc3ccccc3n1C1CCCCCC1)C2(C)C | 15% |
| CCCCCCCCc1ccc(S(=O)(=O)Nc2ccc(CC)cc2C(=O)O)cc1 | 120% |
| N#C/C(=C1/C(=O)Nc2ccccc21)c1nnc(NC(=O)c2ccc(-n3c(=O)[nH]c4ccccc4c3=O)cc2)s1 | 7.15% (active) |
| Cc1sc2c(c1C)C(c1ccc(Cl)cc1)=N[C@@H](CC(=O)NCCCCCNC(=O)COc1ccc(C3CCC(=O)NC3=O)cc1)c1nnc(C)n1-2 (stereo not given in full) | -16.6% (active) |
| COc1ccc(NC(=O)[C@@H](N)Cc2ccccc2)cc1C(=O)Nc1cccc(C2CC(=O)c3c(cc(OC)c(OC)c3OC)O2)c1 (stereo not given in full) | 1.01% (active) |
| COc1cccc(-c2ccc(/C=N/NC(=O)c3[nH]c4ccc(Br)cc4c3-c3ccccc3)o2)c1 | -38.4% (active) |
| Cc1cc(N=C2NC(=O)S/C2=C\c2ccc(F)cc2)n[nH]1 | 1.74% (active) |
| Fc1cccc(CNc2nc(SCCN3CCOCC3)nc3c2cnn3CC(Cl)c2ccc(Br)cc2)c1 (stereo not given) | -23.6% (active) |
| C=CC(=O)Nc1ccc(C)c(Oc2ccc(Cl)cc2)c1 | 54% |
| Cn1cc(-c2cc(N)n3nc(-c4c[nH]c5ccccc45)cc3n2)c2cc(Br)ccc21 | -18.3% (active) |
